# Hit rate of the full screen: of about 310,000 compounds, about 14,000 (4.5%) showed an effect of 50% or more. The effect is printed as a negative number. Shown is part of a subset that was picked to be rich in strong results.
# Molecular target: human ether-à-go-go-related gene (hERG) potassium channel (human, UniProt Q12809)
# Assay: primary screen, population patch clamp on CHO cells stably expressing hERG; higher = less effect of the substance
# 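Note: peak tail current of the secondary pulse compared with the same well before compound.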
# human ether-à-go-go-related gene (hERG) potassium channel, sequence (Q12809 whole entry, looked up): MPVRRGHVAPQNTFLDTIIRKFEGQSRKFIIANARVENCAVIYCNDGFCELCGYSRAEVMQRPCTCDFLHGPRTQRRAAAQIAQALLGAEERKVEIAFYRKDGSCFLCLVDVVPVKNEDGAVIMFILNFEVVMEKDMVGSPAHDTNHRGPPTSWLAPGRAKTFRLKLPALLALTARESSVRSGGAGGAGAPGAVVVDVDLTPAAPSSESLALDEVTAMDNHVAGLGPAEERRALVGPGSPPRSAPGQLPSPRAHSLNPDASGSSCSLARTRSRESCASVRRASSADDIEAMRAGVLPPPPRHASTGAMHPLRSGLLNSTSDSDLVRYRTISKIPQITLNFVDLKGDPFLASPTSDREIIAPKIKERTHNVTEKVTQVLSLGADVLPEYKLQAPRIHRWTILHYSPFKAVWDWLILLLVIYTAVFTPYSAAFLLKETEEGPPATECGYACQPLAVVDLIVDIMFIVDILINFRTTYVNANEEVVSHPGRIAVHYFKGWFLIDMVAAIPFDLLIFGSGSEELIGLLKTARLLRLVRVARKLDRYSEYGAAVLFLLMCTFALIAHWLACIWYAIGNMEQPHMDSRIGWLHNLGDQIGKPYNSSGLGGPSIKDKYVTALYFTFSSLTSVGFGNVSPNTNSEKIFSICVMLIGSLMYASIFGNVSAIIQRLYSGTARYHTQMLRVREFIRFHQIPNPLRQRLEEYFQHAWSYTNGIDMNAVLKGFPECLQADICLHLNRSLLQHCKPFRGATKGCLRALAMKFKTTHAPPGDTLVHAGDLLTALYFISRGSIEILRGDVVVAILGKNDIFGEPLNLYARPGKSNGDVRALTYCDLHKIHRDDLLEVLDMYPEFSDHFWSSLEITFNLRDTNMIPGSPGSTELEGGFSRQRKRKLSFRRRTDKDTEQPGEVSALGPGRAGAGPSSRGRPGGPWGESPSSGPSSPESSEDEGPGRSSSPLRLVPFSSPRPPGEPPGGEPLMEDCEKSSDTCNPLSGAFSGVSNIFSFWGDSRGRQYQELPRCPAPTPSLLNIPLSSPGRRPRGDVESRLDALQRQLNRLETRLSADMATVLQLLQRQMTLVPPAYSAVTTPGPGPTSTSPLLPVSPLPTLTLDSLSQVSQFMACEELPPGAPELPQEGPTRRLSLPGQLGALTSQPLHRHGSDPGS
row,SMILES,"hERG current change (%, negative = inhibition) at 10uM [%]"
1,COc1ccc(C(C)=O)cc1COC(=O)c1ccc(N)c([N+](=O)[O-])c1,35.1
2,Cc1ccc(CNc2nc(-c3cccs3)nc3ccccc23)cc1,12.1
3,O=C(COc1ccccc1)N1CCN(c2ccccc2)CC1,-3.1
4,O=C(c1ccc(Cl)cc1)C1CCN(C(=O)NC2CCCCC2)CC1,-6.29
5,Cc1cccc2c1cnn2C(=O)CCC(=O)N1CCC(C)CC1,-14.1
6,O=C(Cn1c(-c2ccccc2)noc1=O)Nc1ccc(N2CCCCCC2)cc1,6.95
7,Cc1ccc(C(=O)N2CCN(C(=O)c3ccccc3)C2c2ccc(N(C)C)cc2)cc1 (centres unmarked),-50.8
8,CN(C)c1ccc(NC(=O)CN2CCN(S(=O)(=O)c3cc(Cl)ccc3Cl)CC2)cc1,-1.09
9,CC(C)(C)c1ccc(C(=O)N2CCC(C(=O)NC3CC3)CC2)cc1,-2.74
10,Cc1c(C(=O)Nc2ccccc2)c2cc(O)ccc2n1Cc1ccccc1,4.2
11,O=C(CCOc1ccccc1)Nc1ccnn1C1CCN(Cc2ccc(O)cc2)CC1,-31.3
12,O=C(O)CC1Sc2nc3ccccc3n2C1=O (centres unmarked),8.05
13,CC(=O)N1CCc2cc(Br)cc(S(=O)(=O)NCc3ccccn3)c21,7.02
14,COc1ccc(CC2(CO)CCN(Cc3cnn(C)c3C)CC2)cc1,-21.6
15,O=C(NCCOc1ccccc1)C1CCC(=O)N(CCc2ccccn2)C1 (centres unmarked),-11.9
16,COc1ccc(CCNC(=O)C2Cc3ccccc3C(=O)O2)cc1 (centres unmarked),-1.35
17,COc1ccc([C@H]2CC(=O)C=C(/C=C/c3ccc(Cl)cc3)C2)cc1,12.8
18,CSc1nnc2ccc(-c3cccs3)nn12,-8.27
19,CCOc1cc(CNCC2CCCN2CC)cc(Cl)c1OC.Cl (centres unmarked),-18
20,CC(C)CCN1CCN(Cc2cnc(-c3ccccc3)s2)CC1CCO (centres unmarked),-56.6
21,Cc1ccc(Cn2nnc3c(=O)[nH]c(C4CCCN(S(=O)(=O)c5ccccc5F)C4)nc32)cc1 (centres unmarked),12.2

row,SMILES,"hERG current change (%, negative = inhibition) at 10uM [%]"
1,COc1ccc(CCNC(=O)CCC(=O)N2CCN(S(=O)(=O)c3ccccc3)CC2)cc1OC,4.4
2,C[C@@H](C(=O)Nc1ccc2ccccc2c1)[C@H]1C[C@]1(C)[C@H](NC(=O)c1cnccn1)c1ccccc1,-4.43
3,CN1CCc2cc(Cl)c(O)cc2[C@@H](c2ccccc2)C1.Cl,-56
4,O=C(NC(=S)Nc1ccccc1N1CCCCC1)c1ccc(-c2cccc([N+](=O)[O-])c2)o1,4.88
5,CNC(=O)CSc1nnc(-c2ccco2)n1-c1cccc(C)c1,-4.75
6,Cc1sc2ncnc(N(C)Cc3cccs3)c2c1C,-53
7,Br.COc1ccccc1N1CCN(CCCCN2C(=O)c3ccccc3C2=O)CC1,-53.5
8,COC(=O)c1cc2n(n1)CCN(Cc1ccc(C)cc1)C2=O,1.46
9,CCCCNC(=O)C1CCCN1C(=O)Nc1cccc(OC)c1 (centres unmarked),14
10,O=[N+]([O-])c1ccc(CS(=O)(=O)c2ccc(Cl)cc2)cc1,-9.81
11,O=C1NC(Cc2ccccc2)C(=O)N1Cc1cc([N+](=O)[O-])cc2c1OCOC2 (centres unmarked),7.47
12,COc1cnc(-c2ccccn2)nc1NC(C)C,7.65
13,CCOc1ccc(CNc2ccc3c(c2)ncn3C(C)(C)C)cc1,-58.6
14,O=C(COCc1cc(-c2ccc3c(c2)OCO3)on1)N1CCCCC1,4.66
15,COc1ccc(OC)c(NC(=O)c2ccccc2SC)c1,-40.2
16,N#CCC(=O)Nc1ncn(Cc2ccccc2Cl)n1,15.4
17,COc1ccc(C(CC(=O)Nc2cc(OC)cc(OC)c2)n2cccc2)cc1 (centres unmarked),2.58
18,Cc1nc([N+](=O)[O-])cn1CC(O)c1ccc(-c2ccccc2)cc1 (centres unmarked),-44.3
19,CCOc1ccc(S(=O)(=O)N2CCCCC2)cc1NC(=O)CC1OC(=O)c2ccccc21 (centres unmarked),-31.3
20,OCC1(CCOc2ccccc2)CCN(Cc2cccn2-c2ncccn2)CC1,-82.2
21,O=C1CN(C(=O)c2c(F)cccc2F)C(c2ccc(F)cc2)c2cc(Br)ccc2N1 (centres unmarked),-35.8

row,SMILES,"hERG current change (%, negative = inhibition) at 10uM [%]"
1,O=C(Nc1ccc(F)cc1)C(c1ccccc1)N1CCN(CC(=O)N2CCOCC2)CC1 (centres unmarked),-52.1
2,CCCCOC(=O)CCCc1ccc([N+](=O)[O-])cc1[N+](=O)[O-],-52
3,CCCCc1nc2cc(C(=O)NCc3ccccn3)ccc2o1,2.61
4,CC(=O)N/C(=N/c1nc(C)cc(C)n1)Nc1ccc(C)cc1C,-10.6
5,O=C(c1ccccc1)c1ccc2c(c1)OCCCO2,-5.56
6,CCOc1cc(CN2CCCC(CNC(=O)c3ccc(F)cc3)C2)ccc1OC (centres unmarked),-66.2
7,COCCN(C(=S)Nc1ccc(C(C)C)cc1)C(C)c1cccs1 (centres unmarked),8.26
8,Cc1ccc(C(=O)NCC(=O)NCC(=O)OCC(=O)c2ccc(Br)cc2)cc1,7.3
9,CC1(C)Cc2c(cnn2-c2ccc(F)cc2)C(NC(=O)C2CCC2)C1 (centres unmarked),-79.2
10,Cc1cccc(-n2c(SCC(N)=O)nnc2-c2ccco2)c1,-1.07
11,CC(=O)c1oc2ccccc2c1NC(=O)CN1CCCCC1.Cl,7.19
12,COc1ccc(OC)c(/C=N/NC(=O)Cc2nc3ccccc3[nH]2)c1,5.63
13,COc1ccc(C(=O)NCC(=O)N2CC=C(c3ccccc3)CC2)cc1OC,-37.9
14,CCCc1ccc(S(=O)(=O)N/N=C\c2ccc3c(c2)OCO3)cc1,-0.771
15,C=CCNC(=S)N1CCN(c2ncc3c(=O)c(C(=O)O)cn(CC)c3n2)CC1,2.8
16,Cc1ccc(S(=O)(=O)Cc2ccc(C(=O)N3CCCC3)o2)cc1,-6.89
17,CCN(CC(=O)Nc1ccccc1SC)Cc1nc2ccccc2c(=O)[nH]1,-23.9
18,Cn1c(SCC(=O)N2CCN(c3ccccc3)CC2)nnc1-c1ccncc1,-19.5
19,Cc1sc(-c2c(C#N)c(N)nc3c2CCCCCC3)cc1[N+](=O)[O-],-4.1
20,CCN1CCN(c2c(C(=O)c3ccc(OC)cc3)cnc3ccccc23)CC1,-80.3
21,O=C(NC(=S)NCCO)c1sc2ccccc2c1Cl,-0.142

row,SMILES,"hERG current change (%, negative = inhibition) at 10uM [%]"
1,S=C(NCc1ccco1)N1CCN(Cc2ccco2)CC1,1.76
2,CC(Sc1nnc2ccccn12)C(=O)NCc1ccc2c(c1)OCO2 (centres unmarked),4.95
3,O=C(Nc1ccccc1Oc1cccnc1)C1CCCN(Cc2ccc(F)cc2)C1 (centres unmarked),-36.2
4,O=C(CSc1nc(O)c(C2CCCCC2)c(=O)[nH]1)Nc1ccc(F)cc1,22.4
5,CC(C)(C)N=C1NN=C(c2cc3ccccc3o2)CS1,-9.99
6,O=C(NCCCN1CCCC1)c1ccc(CS(=O)(=O)c2c(Cl)cccc2Cl)o1,-10.5
7,COc1ccc(C(CNC(=O)c2oc3ccc(Cl)cc3c2C)N2CCCCC2)cc1 (centres unmarked),-25.9
8,O=c1[nH]c(=O)n(CCc2ccc(F)cc2)c(O)c1C=NCCCN1CCOCC1,-17.7
9,Cc1cccc(CN2CCC(C(=O)Nc3cccc(-c4cccc(F)c4)c3)CC2)n1,-74
10,Cc1ccc(CNC(=O)CCC2CCCN(Cc3cccc4cccnc34)C2)o1 (centres unmarked),-66
11,Cc1ncc(CN2CCCC(C(=O)c3cccc(Cl)c3)C2)s1 (centres unmarked),-13.6
12,CCN(CC)CCNC(=O)c1cc(-c2cccnc2)nc2ccc(S(=O)(=O)N3CCC(C)CC3)cc12,-65.1
13,CC(C)N(C(=O)CSc1ccc(S(=O)(=O)N2CCCCC2)cn1)C(C)C,-15.7
14,CN(C)S(=O)(=O)c1cccc(NC(=O)COC(=O)C2CCN(C(=O)c3ccc(F)cc3)CC2)c1,-50.8
15,Cc1ccc(NC(=O)CCSc2nnc(-c3ccco3)o2)cc1,9.02
16,O=C(CN1CCC(n2nnc3cc(F)ccc32)CC1)Nc1ccccc1N1CCOCC1,-66.6
17,CN1CCCC(OC(=O)c2ccc(S(=O)(=O)N(C)C)cc2)C1.Cl (centres unmarked),8.58
18,O=C(Nc1ccc2c(c1)OCCO2)c1cc(-c2ccccc2)nc2ccccc12,9.23
19,Cc1nn(C)cc1NC(=O)c1cc2nc(-c3ccco3)cc(C(F)(F)F)n2n1,4.66
20,COc1ccccc1NC(=O)C1CCCCN1S(=O)(=O)c1ccc(F)cc1 (centres unmarked),-27.9
